HepG2 viability = HepG2 cytotoxicity, counter-screen for TGF-b inhibitors; actives 0.76% (n = 410,000); AID 588856; Potency, µM (top dose mostly 46.1 µM), for inactives: at the highest dose activity change, negative = cytotoxicity, actives largely listed as cytotoxic; HepG2 CAGA-GFP viability, ATP luminescence, 18 h
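CellTiter-Glo luminescence gave cytotoxicity after 18 hours at 37 degrees C. The cells were HepG2 CAGA-GFP in 1% FBS DMEM, stimulated with 500 pg/mL TGF-beta after compound addition. %Activity was normalised to no-cell wells (complete cell-killing) and DMSO (no toxicity), and curves were fitted and classified.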
TGFb inhibitor = blocks TGF-b signaling. Potency, µM (series often up to 46.1 µM), without a hit: at the top dose activity, negative = inhibition, usual class: inhibitors. HepG2 CAGA-GFP TGF-b/SMAD3 reporter, GFP fluorescence, 18 h; TGF-beta stimulated, 500 pg/mL final. actives 1.2% (n = 410,000). AID 588855; note: % is set by controls: 0 for no effect and ±100 for the full control effect; nearly all actives have a fitted effect of over 65% in size
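Inhibition of TGF-beta-driven CAGA-GFP reporter expression in HEPG2 cells is measured by cellular GFP fluorescence after 18 h stimulation with 500 pg/mL recombinant TGF-beta in 1% FBS medium at 37 degrees C.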
VP16 counter = inhibits Gal4-VP16 luciferase reporter, ROR gamma counter-screen | Drosophila S2 Gal4-VP16 UAS-luciferase, luminescence, 20 h | Potency, µM (titrated, usually from 53.6 µM), without a hit: at the highest dose activity, negative = inhibition, most hits filed as inhibitors | actives 3.5% (n = 310,000);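 note: Gal4-VP16 expression switched on by copper sulfate through the metallothionein promoter; % is set by controls: 0 for no effect and ±100 for the full control effect; nearly all actives have a fitted effect of over 50% in size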
ATXN2 expr inh = ATXN2 expression inhibition; AID 1745845; Potency, µM (series often up to 57 µM), inactives show at the top dose activity change, negative = inhibition, actives largely listed as inhibitors; actives 0.72% (n = 360,000); HEK-293 ATXN2-luciferase reporter, luminescence, 24 h; note: % is set by controls: 0 for no effect and ±100 for the full control effect; nearly all actives have a fitted effect of over 55% in size
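qHTS (up to 57 uM final) was run with 24 h compound exposure of reporter cells at 37 °C. Each well was multiplexed: SteadyGlo luminescence measured ATXN2-luciferase expression after a fluorogenic Gly-Phe-AFC viability readout (25 uM final).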
RORg inh = ROR gamma (mouse) transcription inhibition; P51450; Drosophila S2 Gal4-RORgamma UAS-luciferase reporter, 20 h; Potency, µM (series often up to 53.6 µM), for the others: at the top dose activity change, negative = inhibition, most hits filed as inhibitors; actives 5.4% (n = 310,000); note: % is set by controls: 0 for no effect and ±100 for the full control effect; nearly all actives have a fitted effect of over 60% in size
Target sequence (P51450 whole entry, looked up, the tested form may be a part): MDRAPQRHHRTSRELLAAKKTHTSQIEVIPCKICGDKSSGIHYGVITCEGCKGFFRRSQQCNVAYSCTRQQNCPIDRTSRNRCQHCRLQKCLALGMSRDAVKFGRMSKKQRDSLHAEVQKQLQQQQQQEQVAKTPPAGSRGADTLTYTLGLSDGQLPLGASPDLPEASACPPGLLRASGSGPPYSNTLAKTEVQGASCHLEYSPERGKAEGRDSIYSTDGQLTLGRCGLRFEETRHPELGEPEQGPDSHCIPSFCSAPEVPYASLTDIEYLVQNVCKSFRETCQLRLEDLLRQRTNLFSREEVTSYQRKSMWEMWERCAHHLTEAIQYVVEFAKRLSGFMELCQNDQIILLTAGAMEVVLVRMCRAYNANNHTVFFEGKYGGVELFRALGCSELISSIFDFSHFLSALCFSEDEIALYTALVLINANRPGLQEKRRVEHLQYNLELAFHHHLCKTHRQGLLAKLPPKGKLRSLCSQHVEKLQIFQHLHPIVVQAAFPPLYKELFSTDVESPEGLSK
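Drosophila S2 cells stably expressing Gal4-DBD/mouse RORγ fusion under metallothionein promoter plus UAS-luciferase; compound 1 h, then 700 uM CuSO4 induction for 20 h at ambient temperature; inhibition read as reduced luminescence.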
S2 tox = reduces viability in counter-screen for ATXN expression inhibitors. actives 0.49% (n = 400,000). S2 cells (HEK-293 line with an ATXN2-luciferase reporter) viability, CellTiter-Fluor protease fluorescence, 24 h. Potency, µM (highest dose often 56.7 µM), most hits filed as cytotoxic; note: nearly all actives have a fitted effect of over 40% in size
* hit, by the source's call; i = inactive; ? = inconclusive; / = no result shown; ! = not active in a repeat; [ ] = remark or other dose. This is a sample that favours compounds with a hit; in the whole collection about 6.3% have one here. Calls come from the whole dose curve; as a rule, active = well fitted curve in the direction sought with a large enough effect; inconclusive = small, poorly fitted or top-dose-only effect, or another doubt; inactive = no such curve, though single readings can be large; an effect the other way counts as inactive or inconclusive. Potency is the fitted concentration of half-maximal effect.

SMILES	HepG2 viability	TGFb inhibitor	VP16 counter	ATXN2 expr inh	RORg inh	S2 tox
Cc1cccc(C)c1-n1c(C)cc(/C=N/NC(N)=S)c1C	-2%	-31%	0.79µM*	-19%	0.89µM*	?
COc1ccc(NC(=O)C(=O)Nc2cccc3cccnc23)cc1OC	-21%	-5%	2.8µM*	29%	1.8µM*	i
Cc1c(C(C)C)c(=O)n(-c2ccc(S(=O)(=O)NCc3ccccc3)cc2)n1C	-12%	-23%	7.9µM*	-39%	?	?
O=c1c2ccc(Cl)cc2[nH]c(=S)n1CCC1=CCCCC1	25%	14%	2.5µM*	0%	1.3µM*	i
Cc1nc2sc3c(c2c(=O)[nH]1)CCCC3	-1%	1%	-8%	1%	38%	i
CC[C@H](C(=O)[C@H](C)[C@H](O)[C@H](C)CCc1ccc(C)c(O)c1C(=O)O)[C@H]1O[C@](CC)([C@@H]2CC[C@@](O)(CC)[C@H](C)O2)C[C@H]1C	/	/	6.3µM*	/	?	11µM*
Cc1ccc(C(=O)OCC(=O)c2c[nH]c3ccccc23)cc1	-3%	4%	13%	0%	2%	i
CCOC(=O)c1ccccc1NC(=O)CCc1c(C)nc2ncnn2c1C	3%	1%	/	11%	/	i
CCOC(=O)C1CCCN(S(=O)(=O)c2ccc3c(c2)N(C)C(=O)CC(=O)N3C)C1 (centres undefined)	4%	6%	-15%	-1%	-8%	i
COc1cc2c(Nc3ccc(Br)cc3F)ncnc2cc1OCC1CCN(C)CC1	/	/	?	31µM*!	?	i
COc1ccc(/C=C/c2nc(C#N)c(N3CCC(C)CC3)o2)cc1OC	-17%	?	/	/	/	/
Cc1cccc(-c2n[nH]c(=S)n2/N=C/c2ccco2)c1	-10%	1%	?	-19%	8.9µM*	i
Nc1ccc(C(=O)N/N=C\C=C\c2ccc([N+](=O)[O-])cc2)cc1	-1%	1%	-6%	-8%[11.3 µM]	-38%	i
CNC(=S)Nc1ccc(C)cc1	-87%	0%	13%	-3%	?	i
C=CCn1c(-c2cccc(OC)c2)n[nH]c1=S	20%	1%	?	1%	7.1µM*	?
Cc1ccc(F)c(C2C3C=CCC(c4ccccc4)C3C(=O)N2Cc2ccccc2)c1 (centres undefined)	-60%	13µM*	?	/	?	/
OCCc1c[nH]c2ccc(OCc3ccccc3)cc12	2%	6%	3%	/	-15%	?
O=C1C=CC(=C(c2ccc(O)cc2)c2ccc(O)cc2)C=C1	10µM*	?	?	?	?	16µM*
Cc1nc2c(c(C)c1CCC(=O)NCc1ccc(F)cc1)c(=O)n(C)c(=O)n2C	-1%	?	/	2%	/	i
O=[N+]([O-])C(=C1SCCS1)C(=C(Cl)Cl)N1CCCCC1	-9%	5%	-26%	-26%	-6%	i
Cc1cccc(C)c1OCCCCc1c(C)n[nH]c1C	11%	-2%	?	-18%	18µM*	i
CC(/C=C/c1ccccc1F)=N\NC(=O)c1ccccc1	-5%	-23%	7.1µM*	33%	3.2µM*	i
COC(=O)c1c(SCC(=O)Nc2ccccc2C(F)(F)F)[nH]c2ccc(Cl)cc2c1=O	4%	?	/	5%	/	i
Oc1ccc(-c2c(-c3ccsc3)sc3ccccc23)cc1	-43%	11µM*	-18%	?	15%	?
CCN(CC)CCCn1c(=S)[nH]c2cc(Cl)ccc2c1=O	-5%	5%	-22%	-13%	10µM*	i
CCCCC(=O)NC(=S)Nc1cc([N+](=O)[O-])ccc1OC	-20%	9%	-25%	-7%	10µM*	i
